Test results published in the supplement of paper PMC11732987, “Enantioselective OTUD7B fragment discovery through chemoproteomics screening and high-throughput optimisation” (Communications Chemistry, 2025).

Tests used:
Experiment in all cases: log2 ratio of Biotin-Ahx-Ub-VS probe labelling (fragment/DMSO); higher = less target engagement (more negative = stronger competition), active = hit call of the paper (q ≤ 0.05, log2 ratio ≤ -1)
Details in all cases: compound concentration: 200 uM; treatment time: 3 h
USP42 = target: T1, USP42 (UniProt Q9H9J4)
T1 sequence (whole entry): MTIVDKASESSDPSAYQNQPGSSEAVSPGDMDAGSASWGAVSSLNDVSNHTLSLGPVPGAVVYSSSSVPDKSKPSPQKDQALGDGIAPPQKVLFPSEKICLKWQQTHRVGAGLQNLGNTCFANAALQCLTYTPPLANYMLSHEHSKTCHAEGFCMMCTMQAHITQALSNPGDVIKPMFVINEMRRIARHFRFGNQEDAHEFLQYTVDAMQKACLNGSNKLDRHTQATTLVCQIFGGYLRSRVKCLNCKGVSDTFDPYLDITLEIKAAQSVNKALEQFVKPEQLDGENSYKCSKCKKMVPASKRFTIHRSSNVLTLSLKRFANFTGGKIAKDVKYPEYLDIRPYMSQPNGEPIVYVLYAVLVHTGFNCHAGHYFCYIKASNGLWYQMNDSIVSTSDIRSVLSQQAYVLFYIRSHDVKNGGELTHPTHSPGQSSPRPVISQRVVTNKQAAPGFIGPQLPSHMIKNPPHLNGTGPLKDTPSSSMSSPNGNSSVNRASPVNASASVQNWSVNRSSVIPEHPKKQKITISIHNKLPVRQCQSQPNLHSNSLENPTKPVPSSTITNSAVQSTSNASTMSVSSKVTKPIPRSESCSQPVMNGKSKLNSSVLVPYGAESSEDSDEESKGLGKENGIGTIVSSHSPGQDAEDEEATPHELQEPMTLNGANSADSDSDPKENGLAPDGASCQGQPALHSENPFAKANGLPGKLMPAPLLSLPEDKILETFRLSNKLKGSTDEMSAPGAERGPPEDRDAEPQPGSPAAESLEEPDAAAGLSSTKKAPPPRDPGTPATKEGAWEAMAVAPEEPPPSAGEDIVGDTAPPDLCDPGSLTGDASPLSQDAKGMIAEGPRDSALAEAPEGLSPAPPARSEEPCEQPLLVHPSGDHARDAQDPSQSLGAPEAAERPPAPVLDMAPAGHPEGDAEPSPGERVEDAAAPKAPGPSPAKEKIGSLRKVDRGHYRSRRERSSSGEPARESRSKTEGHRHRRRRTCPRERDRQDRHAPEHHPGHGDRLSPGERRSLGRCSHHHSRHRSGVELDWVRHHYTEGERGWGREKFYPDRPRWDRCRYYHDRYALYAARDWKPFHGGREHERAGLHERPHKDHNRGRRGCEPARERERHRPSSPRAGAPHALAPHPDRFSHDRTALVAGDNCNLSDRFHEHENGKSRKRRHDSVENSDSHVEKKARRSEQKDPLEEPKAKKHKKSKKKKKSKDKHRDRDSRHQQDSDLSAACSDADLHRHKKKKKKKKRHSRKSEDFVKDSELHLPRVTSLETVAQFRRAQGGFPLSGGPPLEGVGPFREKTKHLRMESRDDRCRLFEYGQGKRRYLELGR
In short: (§1)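 Labelled DUBs from HEK293T lysate were NeutrAvidin-enriched, digested with LysC and trypsin, and run by diaPASEF LC-MS/MS. Before that, each 495 µg sample in Tris/CHAPS/IGEPAL buffer with protease inhibitors was treated in triplicate with fragment at 200 µM or vehicle for 3 h, then with Biotin-Ahx-Ub-VS at 0.5 µM final for 1 h. Values are average log2 ratios of fragment over vehicle by unpaired t-test, based on global-median-normalised Spectronaut label-free quantities from proteins with ≥2 unique peptides.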

USP46 = USP46 (UniProt P62068)
In short: as §1

USP47 = target: T2, USP47 (UniProt Q96K76)
T2 sequence (whole entry): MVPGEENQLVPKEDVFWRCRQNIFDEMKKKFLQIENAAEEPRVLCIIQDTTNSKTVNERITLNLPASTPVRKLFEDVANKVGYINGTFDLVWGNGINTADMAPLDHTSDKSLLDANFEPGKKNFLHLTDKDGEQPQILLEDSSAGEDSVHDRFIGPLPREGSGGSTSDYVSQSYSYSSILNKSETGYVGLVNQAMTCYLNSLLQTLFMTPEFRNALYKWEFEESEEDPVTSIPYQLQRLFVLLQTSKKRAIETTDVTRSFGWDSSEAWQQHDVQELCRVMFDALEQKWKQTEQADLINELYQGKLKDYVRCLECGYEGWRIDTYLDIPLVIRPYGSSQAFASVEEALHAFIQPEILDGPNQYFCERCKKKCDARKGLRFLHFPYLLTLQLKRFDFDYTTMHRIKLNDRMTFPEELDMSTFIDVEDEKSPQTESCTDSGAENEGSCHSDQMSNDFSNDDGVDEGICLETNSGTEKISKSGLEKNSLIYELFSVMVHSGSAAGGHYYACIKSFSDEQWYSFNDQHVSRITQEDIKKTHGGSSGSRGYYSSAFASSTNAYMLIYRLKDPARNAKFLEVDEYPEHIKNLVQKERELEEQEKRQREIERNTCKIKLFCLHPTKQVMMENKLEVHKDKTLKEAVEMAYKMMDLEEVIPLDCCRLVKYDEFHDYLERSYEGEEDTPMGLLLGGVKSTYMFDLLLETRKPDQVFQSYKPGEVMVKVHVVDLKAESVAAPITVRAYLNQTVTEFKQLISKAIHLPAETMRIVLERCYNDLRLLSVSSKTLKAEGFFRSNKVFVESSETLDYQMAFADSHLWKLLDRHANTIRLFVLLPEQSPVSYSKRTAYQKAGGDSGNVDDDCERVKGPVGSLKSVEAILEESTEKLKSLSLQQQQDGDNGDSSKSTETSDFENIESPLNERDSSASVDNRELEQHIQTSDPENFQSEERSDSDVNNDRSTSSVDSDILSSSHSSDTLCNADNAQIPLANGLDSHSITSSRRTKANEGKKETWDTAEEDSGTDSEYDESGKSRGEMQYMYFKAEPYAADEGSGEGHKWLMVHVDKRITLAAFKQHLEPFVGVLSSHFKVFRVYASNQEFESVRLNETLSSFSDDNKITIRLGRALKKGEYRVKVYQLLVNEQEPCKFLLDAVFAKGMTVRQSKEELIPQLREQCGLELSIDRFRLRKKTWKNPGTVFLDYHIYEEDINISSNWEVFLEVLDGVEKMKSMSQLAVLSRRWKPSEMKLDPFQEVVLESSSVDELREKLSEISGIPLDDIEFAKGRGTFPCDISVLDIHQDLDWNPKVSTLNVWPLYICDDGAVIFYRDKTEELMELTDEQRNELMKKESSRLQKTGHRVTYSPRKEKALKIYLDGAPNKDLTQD
In short: as §1

USP48 = target: T3, USP48 (UniProt Q86UV5)
T3 sequence (whole entry): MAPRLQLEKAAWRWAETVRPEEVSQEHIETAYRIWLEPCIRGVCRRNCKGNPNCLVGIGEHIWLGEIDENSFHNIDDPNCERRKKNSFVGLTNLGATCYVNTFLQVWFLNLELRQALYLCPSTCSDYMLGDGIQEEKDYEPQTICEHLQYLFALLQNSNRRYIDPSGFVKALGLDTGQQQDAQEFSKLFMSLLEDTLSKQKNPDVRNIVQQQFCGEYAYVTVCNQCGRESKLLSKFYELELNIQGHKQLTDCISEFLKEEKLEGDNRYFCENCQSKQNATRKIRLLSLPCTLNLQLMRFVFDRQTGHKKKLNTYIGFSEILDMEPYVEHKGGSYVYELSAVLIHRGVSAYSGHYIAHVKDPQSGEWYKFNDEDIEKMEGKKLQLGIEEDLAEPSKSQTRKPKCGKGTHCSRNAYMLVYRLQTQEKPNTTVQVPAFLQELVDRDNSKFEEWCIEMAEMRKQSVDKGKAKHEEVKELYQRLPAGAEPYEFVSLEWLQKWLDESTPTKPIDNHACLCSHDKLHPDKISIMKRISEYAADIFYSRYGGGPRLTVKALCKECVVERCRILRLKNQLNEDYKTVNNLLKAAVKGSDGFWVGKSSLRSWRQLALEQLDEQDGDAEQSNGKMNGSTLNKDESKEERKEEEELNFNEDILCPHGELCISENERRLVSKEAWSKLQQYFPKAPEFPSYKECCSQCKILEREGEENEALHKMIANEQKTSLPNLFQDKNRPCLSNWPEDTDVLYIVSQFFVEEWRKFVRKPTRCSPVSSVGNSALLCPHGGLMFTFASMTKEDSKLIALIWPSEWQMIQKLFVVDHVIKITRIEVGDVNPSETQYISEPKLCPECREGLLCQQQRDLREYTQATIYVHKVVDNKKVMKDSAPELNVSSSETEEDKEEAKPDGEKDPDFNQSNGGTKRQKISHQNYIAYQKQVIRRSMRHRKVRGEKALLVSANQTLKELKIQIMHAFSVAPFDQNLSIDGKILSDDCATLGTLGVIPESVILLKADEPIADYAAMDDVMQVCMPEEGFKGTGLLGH
In short: as §1

USP5 = target: T4, USP5 (UniProt P45974)
T4 sequence (whole entry): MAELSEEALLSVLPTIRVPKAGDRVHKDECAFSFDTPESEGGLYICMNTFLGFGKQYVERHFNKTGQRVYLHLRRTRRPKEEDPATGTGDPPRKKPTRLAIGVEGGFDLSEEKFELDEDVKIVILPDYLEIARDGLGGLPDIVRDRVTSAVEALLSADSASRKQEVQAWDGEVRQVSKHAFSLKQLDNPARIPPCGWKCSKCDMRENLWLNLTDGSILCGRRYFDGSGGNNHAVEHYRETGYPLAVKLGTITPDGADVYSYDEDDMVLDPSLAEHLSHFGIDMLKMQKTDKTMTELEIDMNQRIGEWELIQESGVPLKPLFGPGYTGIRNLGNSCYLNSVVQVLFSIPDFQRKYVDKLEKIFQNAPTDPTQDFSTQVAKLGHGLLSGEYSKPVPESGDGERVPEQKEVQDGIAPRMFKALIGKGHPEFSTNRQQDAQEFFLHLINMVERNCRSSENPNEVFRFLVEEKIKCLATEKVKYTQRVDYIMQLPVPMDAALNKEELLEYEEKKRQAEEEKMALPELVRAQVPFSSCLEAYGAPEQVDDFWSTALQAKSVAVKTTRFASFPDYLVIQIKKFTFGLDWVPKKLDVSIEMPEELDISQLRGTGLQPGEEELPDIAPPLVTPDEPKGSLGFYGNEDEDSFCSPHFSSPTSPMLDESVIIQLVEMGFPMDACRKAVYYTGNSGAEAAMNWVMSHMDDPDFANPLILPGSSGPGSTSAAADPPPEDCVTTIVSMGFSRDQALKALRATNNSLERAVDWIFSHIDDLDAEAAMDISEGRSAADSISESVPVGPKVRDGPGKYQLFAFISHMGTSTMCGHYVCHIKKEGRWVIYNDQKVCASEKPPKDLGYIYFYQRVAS
In short: as §1

USP54 = USP54 (UniProt Q70EL1)
In short: as §1

USP7 = USP7 (UniProt Q93009)
In short: as §1

USP8 = target: T5, USP8 (UniProt P40818)
T5 sequence (whole entry): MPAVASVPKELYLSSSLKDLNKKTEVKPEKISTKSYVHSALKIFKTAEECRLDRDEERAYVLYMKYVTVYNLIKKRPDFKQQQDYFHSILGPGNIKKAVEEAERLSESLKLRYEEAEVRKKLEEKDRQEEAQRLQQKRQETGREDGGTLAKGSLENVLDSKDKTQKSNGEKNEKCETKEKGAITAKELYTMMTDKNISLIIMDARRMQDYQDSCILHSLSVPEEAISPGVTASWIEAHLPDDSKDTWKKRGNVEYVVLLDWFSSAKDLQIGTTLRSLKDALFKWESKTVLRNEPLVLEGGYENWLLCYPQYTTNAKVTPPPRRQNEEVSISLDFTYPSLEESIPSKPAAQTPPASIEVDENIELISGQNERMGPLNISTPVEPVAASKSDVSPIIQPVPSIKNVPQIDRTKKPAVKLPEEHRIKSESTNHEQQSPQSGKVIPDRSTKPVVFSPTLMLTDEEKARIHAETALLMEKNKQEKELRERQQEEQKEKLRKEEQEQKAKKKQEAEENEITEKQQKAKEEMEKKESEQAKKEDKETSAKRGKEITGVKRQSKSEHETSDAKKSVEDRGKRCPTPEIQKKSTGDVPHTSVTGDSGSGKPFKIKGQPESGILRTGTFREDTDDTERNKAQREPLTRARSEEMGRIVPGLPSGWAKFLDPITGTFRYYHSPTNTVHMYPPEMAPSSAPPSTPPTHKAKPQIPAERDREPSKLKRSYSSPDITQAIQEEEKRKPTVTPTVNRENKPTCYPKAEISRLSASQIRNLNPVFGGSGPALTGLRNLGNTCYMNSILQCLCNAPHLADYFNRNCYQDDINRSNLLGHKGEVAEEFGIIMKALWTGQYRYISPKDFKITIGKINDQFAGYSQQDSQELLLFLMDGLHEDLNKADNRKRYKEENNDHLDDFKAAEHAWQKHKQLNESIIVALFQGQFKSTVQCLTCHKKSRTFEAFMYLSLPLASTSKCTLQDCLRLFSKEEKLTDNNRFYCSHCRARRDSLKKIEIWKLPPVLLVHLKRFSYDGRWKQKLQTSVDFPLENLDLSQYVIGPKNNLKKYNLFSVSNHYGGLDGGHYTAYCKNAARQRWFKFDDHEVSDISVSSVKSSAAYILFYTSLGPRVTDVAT
In short: as §1

Measured: log2 ratio of Biotin-Ahx-Ub-VS probe labelling

Chain of USP7 (Q93009 whole entry, looked up): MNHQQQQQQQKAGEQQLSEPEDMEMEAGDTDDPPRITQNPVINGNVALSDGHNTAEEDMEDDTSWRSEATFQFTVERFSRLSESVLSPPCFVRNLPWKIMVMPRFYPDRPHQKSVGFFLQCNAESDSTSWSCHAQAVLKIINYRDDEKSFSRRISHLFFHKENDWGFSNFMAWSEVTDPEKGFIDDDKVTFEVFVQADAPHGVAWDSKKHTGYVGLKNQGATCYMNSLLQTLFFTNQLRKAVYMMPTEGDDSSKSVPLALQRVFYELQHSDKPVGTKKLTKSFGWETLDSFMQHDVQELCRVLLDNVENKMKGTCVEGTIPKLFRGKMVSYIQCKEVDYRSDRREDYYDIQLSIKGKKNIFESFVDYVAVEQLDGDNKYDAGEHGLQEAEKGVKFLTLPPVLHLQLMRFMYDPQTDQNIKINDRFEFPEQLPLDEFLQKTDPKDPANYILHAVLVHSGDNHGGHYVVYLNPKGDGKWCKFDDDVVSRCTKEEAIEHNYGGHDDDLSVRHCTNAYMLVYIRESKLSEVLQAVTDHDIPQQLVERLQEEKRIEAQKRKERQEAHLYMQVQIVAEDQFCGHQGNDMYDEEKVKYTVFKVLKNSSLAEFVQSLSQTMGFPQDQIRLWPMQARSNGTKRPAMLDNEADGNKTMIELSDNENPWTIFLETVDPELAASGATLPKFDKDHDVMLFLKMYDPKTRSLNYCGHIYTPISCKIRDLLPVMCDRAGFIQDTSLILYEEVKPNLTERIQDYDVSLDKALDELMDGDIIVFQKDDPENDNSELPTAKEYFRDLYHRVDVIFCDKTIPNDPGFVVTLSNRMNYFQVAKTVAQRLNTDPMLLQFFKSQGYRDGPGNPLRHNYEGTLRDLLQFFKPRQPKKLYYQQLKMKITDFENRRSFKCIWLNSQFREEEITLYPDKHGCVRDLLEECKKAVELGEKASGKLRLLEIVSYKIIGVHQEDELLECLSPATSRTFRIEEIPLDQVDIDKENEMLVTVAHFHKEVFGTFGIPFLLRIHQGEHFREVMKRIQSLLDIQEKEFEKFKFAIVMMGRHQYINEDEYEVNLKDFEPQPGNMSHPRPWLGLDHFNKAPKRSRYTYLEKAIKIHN
Chain of USP46 (P62068 whole entry): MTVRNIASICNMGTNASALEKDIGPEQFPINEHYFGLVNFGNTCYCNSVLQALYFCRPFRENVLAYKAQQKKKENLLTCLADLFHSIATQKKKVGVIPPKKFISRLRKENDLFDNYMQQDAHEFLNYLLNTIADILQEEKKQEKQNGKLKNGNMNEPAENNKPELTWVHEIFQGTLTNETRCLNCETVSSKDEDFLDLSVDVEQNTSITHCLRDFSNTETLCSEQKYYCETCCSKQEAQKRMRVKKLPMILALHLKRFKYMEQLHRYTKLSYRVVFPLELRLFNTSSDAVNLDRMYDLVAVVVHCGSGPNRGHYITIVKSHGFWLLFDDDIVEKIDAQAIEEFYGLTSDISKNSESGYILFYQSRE
Chain of USP54 (Q70EL1 whole entry): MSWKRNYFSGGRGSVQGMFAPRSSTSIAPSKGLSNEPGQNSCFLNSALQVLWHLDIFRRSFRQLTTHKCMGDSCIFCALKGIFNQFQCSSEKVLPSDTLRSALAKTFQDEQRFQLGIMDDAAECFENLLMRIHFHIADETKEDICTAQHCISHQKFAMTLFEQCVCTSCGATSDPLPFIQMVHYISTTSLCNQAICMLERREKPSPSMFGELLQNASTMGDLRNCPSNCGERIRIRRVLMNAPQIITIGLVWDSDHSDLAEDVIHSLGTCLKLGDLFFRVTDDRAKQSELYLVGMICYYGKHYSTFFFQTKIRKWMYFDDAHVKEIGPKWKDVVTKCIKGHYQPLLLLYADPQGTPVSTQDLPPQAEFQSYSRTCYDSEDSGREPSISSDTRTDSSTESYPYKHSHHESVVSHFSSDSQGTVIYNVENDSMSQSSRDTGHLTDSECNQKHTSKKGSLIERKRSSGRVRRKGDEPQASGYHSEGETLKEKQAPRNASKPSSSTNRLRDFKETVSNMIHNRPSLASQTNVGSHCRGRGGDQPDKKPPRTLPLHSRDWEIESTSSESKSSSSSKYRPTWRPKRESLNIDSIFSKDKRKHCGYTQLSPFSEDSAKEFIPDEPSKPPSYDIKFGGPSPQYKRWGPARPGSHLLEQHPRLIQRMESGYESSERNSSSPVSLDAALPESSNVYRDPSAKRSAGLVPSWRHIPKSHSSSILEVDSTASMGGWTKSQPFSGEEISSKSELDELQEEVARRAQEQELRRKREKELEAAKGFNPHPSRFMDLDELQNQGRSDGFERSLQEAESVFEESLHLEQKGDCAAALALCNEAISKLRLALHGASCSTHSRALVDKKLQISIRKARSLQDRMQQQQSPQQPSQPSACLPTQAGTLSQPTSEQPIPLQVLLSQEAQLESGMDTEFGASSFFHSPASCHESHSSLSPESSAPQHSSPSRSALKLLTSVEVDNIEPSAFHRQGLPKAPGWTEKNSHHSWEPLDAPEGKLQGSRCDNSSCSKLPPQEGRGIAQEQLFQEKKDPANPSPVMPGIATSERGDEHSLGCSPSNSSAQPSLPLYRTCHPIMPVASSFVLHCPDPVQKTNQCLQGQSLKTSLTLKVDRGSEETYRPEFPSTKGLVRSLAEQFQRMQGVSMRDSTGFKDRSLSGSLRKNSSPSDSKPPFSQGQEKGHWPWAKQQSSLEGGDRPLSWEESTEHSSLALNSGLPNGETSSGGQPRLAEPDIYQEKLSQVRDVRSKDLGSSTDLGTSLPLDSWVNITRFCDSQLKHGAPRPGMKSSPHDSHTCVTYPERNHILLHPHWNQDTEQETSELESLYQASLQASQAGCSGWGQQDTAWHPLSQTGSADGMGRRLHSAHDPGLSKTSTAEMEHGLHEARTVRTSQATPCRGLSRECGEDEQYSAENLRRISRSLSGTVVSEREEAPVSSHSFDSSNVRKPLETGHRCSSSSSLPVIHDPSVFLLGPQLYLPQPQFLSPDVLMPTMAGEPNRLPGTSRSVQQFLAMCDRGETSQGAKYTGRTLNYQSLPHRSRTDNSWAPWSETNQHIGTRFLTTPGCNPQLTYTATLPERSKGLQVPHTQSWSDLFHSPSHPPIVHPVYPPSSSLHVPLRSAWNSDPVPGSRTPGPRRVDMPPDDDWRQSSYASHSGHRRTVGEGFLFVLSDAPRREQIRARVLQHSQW

O=C(CCl)N1CCOCCC1c1ccccc1 (stereo not drawn)
inactive: USP42 0.345 | USP46 -0.0581 | USP47 -0.596 | USP48 0.0099 | USP5 0.135 | USP54 0.504 | USP7 -0.526 | USP8 -0.109
